Laboratory results: PubChem BioAssay AID434970 (Sanford-Burnham Center for Chemical Genomics, 2010)
Screen size: about 11,000 compounds; about 310 (2.8%) were called active. Cut-off read from the data, not from the text of the source: active = activity change below about -85%; inactive = the rest. The full list was thinned out, with actives kept by preference.

Tested on: intestinal alkaline phosphatase [Mus musculus]
Test: activators of mouse IAP, confirmation, biochemical, luminescence, single concentration (AID 434970)
Conditions: purified mouse IAP, CDP-Star luminescence, 30 min, at 10 µM; activation factor: measured here: IAP activation factor, stronger effect = higher value; activity change, negative = activation: stronger effect = lower value

| Structure (SMILES) | activation factor | activity change, negative = activation |
| --- | --- | --- |
| COc1ccc(N2CCN(CCCNC(=O)Nc3ccccc3)CC2)cc1 | 1.16 | -16.2% (inactive) |
| CCCc1c(NC(=O)Nc2ccc(F)cc2)cnn1-c1ccc(Cl)cc1 | 2.42 | -142% (active) |
| CC(C)C(NC(=S)NCc1ccccc1)C(=O)O (stereo unspecified) | 0.93 | 7% (inactive) |
| COc1ccc(C2=NOC(Cn3nc(-c4ccccc4)cc3C(=O)NCc3cccc(C(F)(F)F)c3)C2)cc1 (stereo unspecified) | 1.83 | -83.5% (inactive) |
| CN1CCN(C(=O)c2ccc3c(c2)OCCO3)CC1 | 0.959 | 4.15% (inactive) |
| CCOC(=O)C1=CN(CC)S(=O)(=O)NC1c1ccc(F)c(Cl)c1 (stereo unspecified) | 1.1 | -9.6% (inactive) |
| CCCN(CCC)C(=O)c1ccc2c(c1)OCO2 | 1.05 | -5.1% (inactive) |
| COCCC(=O)N(Cc1ccc2c(c1)OCO2)C(C(=O)NC1CCCCC1)c1ccncc1 (stereo unspecified) | 0.912 | 8.8% (inactive) |
| Cc1nc(SCN2C(=O)c3ccccc3C2=O)n[nH]1 | 0.945 | 5.55% (inactive) |
| Cc1ccc(S(=O)(=O)NNC(=O)C2CCN(S(=O)(=O)c3ccc(C)cc3)CC2)cc1 | 0.962 | 3.85% (inactive) |
| CNC[C@H]1Oc2ccc(NC(=O)Nc3ccc4c(c3)OCO4)cc2C(=O)N([C@H](C)CO)C[C@@H]1C | 1.48 | -47.9% (inactive) |
| Cc1cc(-c2csc(NC(=O)c3ccc(=O)[nH]c3)n2)c(C)n1Cc1ccco1 | 0.347 | 65.4% (inactive) |
| CC(=O)Nc1ccc(Nc2nc(C)nc3c2oc2ccccc23)cc1 | 1.01 | -1.3% (inactive) |
| CCN(CC)CCNC(=O)c1ccc(NC(=O)Nc2cccc3ccccc23)cc1 | 2.6 | -160% (active) |
| O=C1c2ccccc2[C@@H]2C[C@@H](O)[C@H](Nc3ccccc3Cl)CCN12 | 0.989 | 1.1% (inactive) |
| Cc1ccc(NC(=O)NCC2CCN(Cc3cccc(Cl)c3)CC2)c(Cl)c1 | 2.2 | -120% (active) |
| O=C(Nc1ccc(-n2ccc(C(F)(F)F)n2)cc1)Nc1cccc(Cl)c1 | 1.92 | -91.7% (active) |
| O=C(NCCc1c[nH]c2ccccc12)Nc1cccc2ccccc12 | 1.29 | -28.6% (inactive) |
| CN(C)S(=O)(=O)Oc1cccc(C(=O)Nc2ccc(Cl)c(Cl)c2)c1 | 0.948 | 5.2% (inactive) |
| Cc1ccc(NC(=O)NC2(C(=O)NCc3ccccc3)CCCCC2)cc1 | 2.31 | -131% (active) |
| O=C(CSc1nnc(C2CC2)n1Cc1ccccc1)NCc1ccccc1 | 1.05 | -5% (inactive) |
| C#CCOCCOCCOCCNc1nc(N2CCN(C(=O)CCCCCCCCCCNC(=O)Cn3cc(CCCCCN)nn3)CC2)nc(N2CCN(C(=O)CCCCCCCCCCNC(=O)[C@@H](CCSC)n3cc(CCO)nn3)CC2)n1 | 3.56 | -256% (active) |
| Cc1ccc(NC(=S)NC(NC(=O)c2ccccc2C)C(Cl)(Cl)Cl)c(C)c1 (stereo unspecified) | 3.11 | -211% (active) |
| O=C(Nc1ccc(Cl)cc1)C1CCN(C(=O)NC2CCCCC2)CC1 | 0.914 | 8.6% (inactive) |
| CCc1ccccc1NC(=S)NC1CC2CCCC(C1)N2Cc1cccs1 (stereo unspecified) | 1.01 | -0.9% (inactive) |
| CC(NC(=O)Nc1ccc(Cl)cc1)C(c1cccs1)N1CCOCC1 (stereo unspecified) | 1.71 | -71.1% (inactive) |

| Structure (SMILES) | activation factor | activity change, negative = activation |
| --- | --- | --- |
| CN=C1N(C)C[C@@H]2[C@@H]3C(=O)N(Cc4ccccc4)C(=O)[C@@H]3[C@](Cc3ccccc3)(C(=O)OC)N12 | 1.16 | -16.1% (inactive) |
| COc1cc(NC(=O)NCC2CCN(Cc3ccccc3Cl)CC2)cc(OC)c1OC | 2.47 | -148% (active) |
| Cc1ccc(NCc2nnc(SCC(=O)N3CCCc4ccccc43)o2)c(C)c1 | 1.02 | -2.3% (inactive) |
| CCOC(=O)c1c(-c2ccccc2)csc1NC(=O)COc1ccc2c(C)cc(=O)oc2c1 | 0.967 | 3.3% (inactive) |
| COCCn1c(SCC(=O)Nc2nc3ccccc3s2)nnc1-c1ccoc1C | 0.944 | 5.6% (inactive) |
| S=C(NCCC(c1ccccc1)c1ccccc1)Nc1ccc(Cl)cc1 | 2.1 | -110% (active) |
| Cc1ccc(C)c(NC(=S)NC2CC3CCCC(C2)N3CC(C)C)c1 (stereo unspecified) | 1.24 | -23.9% (inactive) |
| COc1cc(NC(=O)NC2Cc3ccccc3C2)cc(OC)c1 | 2.69 | -169% (active) |
| Cc1cc(=O)c2cc(Br)ccc2[nH]1 | 0.944 | 5.65% (inactive) |
| CC(Sc1nnc(-c2ccco2)o1)C(=O)Nc1ccc(OC(F)F)cc1 (stereo unspecified) | 0.893 | 10.7% (inactive) |
| CN1CCN(NC(=O)Nc2cc(Cl)cc(Cl)c2)CC1 | 2.2 | -120% (active) |
| CC(=O)Nc1ccc(C(=O)OCC(=O)NC(=O)NC2CCCCC2)cc1 | 0.997 | 0.3% (inactive) |
| O=C(CN1CCN(Cc2ccc(Cl)cc2)CC1)N/N=C/c1ccncc1 | 0.975 | 2.5% (inactive) |
| CCOc1ccc(NC(=O)CN(C)CC(=O)NC2CCCc3ccccc32)cc1OCC (stereo unspecified) | 1.1 | -9.8% (inactive) |
| Cc1cccc(NC(=O)Nc2ccc3c(c2)CCC3)c1 | 1.41 | -41.4% (inactive) |
| CCOC(=O)c1c(N)sc(C(O)(C(F)(F)F)C(F)(F)F)c1-c1ccccc1 | 1.07 | -6.55% (inactive) |
| COCCCNC(=O)C[C@H]1C[C@H](C(=O)N2CCCCC2)[C@@]2(CCc3ccccc3)c3[nH]c4ccc(Cl)cc4c3CCN2C1=O | 1.2 | -19.7% (inactive) |
| O=C(NCCc1ccc(Cl)cc1)c1cccnc1 | 0.957 | 4.3% (inactive) |
| O=C(NCCCCc1ccccc1)NC[C@@H]1CC[C@@H](Cc2ccc(-c3ccccc3)cc2)O1 | 4.44 | -344% (active) |
| O=C(Nc1ccccc1)Nc1cccc2ccccc12 | 1.79 | -78.8% (inactive) |
| COc1cccc(-c2nn(-c3ccccc3)cc2C(=O)NCC(=O)O)c1 | 1.08 | -8.2% (inactive) |
| CCC1CCCCN1CCCNC(=O)CNC(=O)Cn1ccc2ccccc2c1=O (stereo unspecified) | 0.926 | 7.35% (inactive) |
| COc1cccc(NC(=S)NCCC(c2ccccc2)c2ccccc2)c1 | 3.53 | -253% (active) |
| OC[C@@H]1[C@@H](c2ccc(Cl)cc2)C(c2ccc(F)cc2)=NN1c1ccccc1 | 1.79 | -79% (inactive) |
| CC[C@]12c3[nH]c4ccc(OC)cc4c3CCN1C(=O)C(CC(=O)NCc1cccc(C(F)(F)F)c1)C[C@@H]2C(=O)N1CCN(C(=O)c2ccco2)CC1 (stereo partly specified) | 0.989 | 1.05% (inactive) |
| COc1cccc(NC(=O)CC2COc3ccccc3O2)c1 (stereo unspecified) | 1.15 | -15% (inactive) |

| Structure (SMILES) | activation factor | activity change, negative = activation |
| --- | --- | --- |
| COC(=O)c1oc2ccc(Cl)cc2c1N | 0.915 | 8.55% (inactive) |
| CCOc1ccccc1NC(=O)c1cccc(NC(=O)CC(c2ccccc2)c2ccccc2)c1 | 1.39 | -39.4% (inactive) |
| CCOC(=O)c1c(C)[nH]c(O)c1C=Nc1ccc(C(F)(F)F)cc1 | 0.846 | 15.4% (inactive) |
| O=C(Nc1cc(Cl)cc(Cl)c1)C1CCC(=O)N1Cc1ccccc1Cl (stereo unspecified) | 1.71 | -70.5% (inactive) |
| Cc1cccc(C2=NN(c3ccccc3)[C@H](CO)[C@H]2c2ccc(Cl)cc2)c1 | 1.89 | -89.3% (inactive) |
| COc1ccc(NC(=S)NCC2CCCO2)c(OC)c1 (stereo unspecified) | 0.95 | 4.95% (inactive) |
| CCOc1ccccc1NC(=O)C1CCCN(C(=O)Nc2ccccc2)C1 (stereo unspecified) | 0.961 | 3.9% (inactive) |
| Cc1ccc(NC(=O)CS(=O)CC(=O)NCC2CCCO2)cc1 (stereo unspecified) | 1.07 | -6.55% (inactive) |
| Fc1ccccc1CNC(=S)Nc1ccc(Cl)cc1 | 1.38 | -38.1% (inactive) |
| CCCN=C1N(CC)C[C@@H]2[C@@H]3C(=O)N(Cc4ccccc4)C(=O)[C@@H]3[C@](Cc3ccccc3)(C(=O)OC)N12 | 1.07 | -7.35% (inactive) |
| O=C(Nc1scc(-c2ccccc2)c1C(=O)O)c1ccco1 | 0.964 | 3.6% (inactive) |
| OC[C@@H]1[C@@H](c2ccc(Cl)cc2)C(c2ccccc2)=NN1c1ccccc1 | 1.77 | -76.8% (inactive) |
| C#CCOCCOCCOCCNc1nc(N2CCN(C(=O)CCCCCCCCCCNC(=O)Cn3cc(C[C@@H](C)O)nn3)CC2)nc(N2CCN(C(=O)CCCCCCCCCCNC(=O)[C@H](CCCN=C(N)N)n3cc(C[C@@H](C)CC)nn3)CC2)n1 | 5.68 | -468% (active) |
| CCCCN1CCc2c([nH]c3c(C)cccc23)C1=O | 1.06 | -6.35% (inactive) |
| NS(=O)(=O)c1cc(C(=O)NC2CCSc3ccccc32)ccc1Cl (stereo unspecified) | 0.16 | 84% (inactive) |
| CC1C(C)C(O)(c2ccccc2)CCN1C (stereo unspecified) | 0.956 | 4.35% (inactive) |
| Clc1ccc(-n2nnnc2-c2cnc(-c3ccncc3)nc2-c2cccs2)cc1 | 0.877 | 12.4% (inactive) |
| Cc1nn(Cc2c(Cl)cccc2Cl)c(C)c1NC(=O)c1cn(-c2ccccc2)nc1-c1ccccc1 | 1.74 | -73.8% (active) |
| COc1ccccc1CN1CCN(S(=O)(=O)c2ccccc2)CC1 | 0.897 | 10.3% (inactive) |
| O=C(CCN1CCN(C/C=C/c2ccccc2)CC1)Nc1ccccc1 | 1.08 | -8% (inactive) |
| O=C(NNS(=O)(=O)c1ccc(Cl)cc1)C1CCN(Cc2ccccc2)CC1 | 1.1 | -9.8% (inactive) |
| O=C(CCn1cnc2ccccc2c1=O)Nc1cccc(Cl)c1 | 1.01 | -1.4% (inactive) |
| CCOc1ccc(NC(=O)CS(=O)CC(=O)NC2CCCc3ccccc32)cc1 (stereo unspecified) | 1 | -0.45% (inactive) |
| CC1CCCN(C(C(=O)Nc2ccc(C(C)C)cc2)c2ccc3c(c2)OCO3)C1 (stereo unspecified) | 1.73 | -73.3% (inactive) |
| CCOC(=O)C1=C(C)N(C[C@@H]2CC[C@@H](Cc3ccc(-c4ccccc4)cc3)O2)C(=O)NC1c1ccc(C(F)(F)F)cc1 (stereo partly specified) | 0.924 | 7.6% (inactive) |
| O=C(CN1CCOCC1)Nc1cccc(C(=O)Nc2cccc(C(F)(F)F)c2)c1 | 1.03 | -2.95% (inactive) |
